A short description of test [1]: NCI Yeast Anticancer Drug Screen. Data for the rad50 strain (AID 155).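 Also: 0% = growth of vehicle-only cultures of the same strain.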 As to conditions: S. cerevisiae rad50 strain growth inhibition; at 50.0 µM; hits give high values. In outline:
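Compounds were tested on a yeast strain with an engineered DNA damage repair alteration; the reported value is growth inhibition normalised to vehicle treatment.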

Test [2] is described as follows: NCI Yeast Anticancer Drug Screen. Data for the mec2-1 strain (AID 157). The note with it: S. cerevisiae mec2-1 strain, at 50.0 µM, hits give high values. In outline:
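Vehicle-treated cultures served as reference for growth inhibition of compound-exposed mec2-1 yeast.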

The nature of test [3]: NCI Yeast Anticancer Drug Screen. Data for the sgs1 mgt1 strain (AID 161).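 Also: 0% = growth of cultures given vehicle only.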 The note with it: S. cerevisiae sgs1 mgt1 strain, at 50.0 µM, hits give high values. In outline:
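Inhibition of yeast growth, normalised to vehicle-treated controls, is reported for a strain bearing genetic alterations in DNA damage repair.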

Test [4] in a line: NCI Yeast Anticancer Drug Screen. Data for the cln2 rad14 strain (AID 165).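 Also: 0% = growth equal to vehicle treated cultures.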 The note with it: S. cerevisiae cln2 rad14 strain, at 50.0 µM, hits give high values. In outline:
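Each compound was tested on cln2 rad14 yeast. Inhibition of growth was calculated against vehicle-exposed controls.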

Test [5] can be described thus: NCI Yeast Anticancer Drug Screen. Data for the bub3 strain (AID 167). As to conditions: S. cerevisiae bub3 mutant strain, at 50.0 µM, hits give high values. The gist of the method:
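Growth of a checkpoint-deficient yeast mutant is measured after compound exposure. Values represent inhibition relative to vehicle.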

Test [6] is described as follows: NCI Yeast Anticancer Drug Screen. Data for the mlh1 rad18 strain (AID 175). The note with it: S. cerevisiae mlh1 rad18 strain growth inhibition; at 50.0 µM; hits give high values. In outline:
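Vehicle-treated cultures served as the reference for growth inhibition in a yeast strain carrying DNA damage repair alterations exposed to each compound.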

About 79,000 compounds went through this panel and 15% of them were active in at least one assay; those are over-represented in the sample as a whole. Unmarked numbers belong to inactive results. Activity calls are given as the source filed them. Rule as the data show it: active = growth inhibition above about 70%; inactive = the rest.

Consider `Nc1cccc(Nc2nc3ccccc3nc2NS(=O)(=O)c2ccccc2)c1`, for which the growth inhibition is 18.5% in test [1]; 22.6% in test [2]; 14.6% in test [3]; -11.3% in test [4]; -2.5% in test [5]; -9.1% in test [6].
For `O=C(Cc1ccccc1)NN(Cc1ccccc1)Cc1ccccc1`, the growth inhibition in test [1] was -14.8%; in test [2], -0.85%; in test [3] it was -2.95%; in test [4] it was -10.8%; in test [5] it was 23.9%; in test [6], 0.5%.
Consider `CC(C)C(NC(=O)C1CCCN1)P(=O)(O)O` (stereo not given), for which the growth inhibition was 10.1% in test [1]; 1.7% in test [2]; 4.55% in test [3]; -10.8% in test [4]; 5% in test [5]; 5.9% in test [6].
For `C/C=C(\C)C(=O)OC1C2C(C)=CC(=O)C(O)C2(C)C2C3(O)OCC24C1OC(=O)C(OC(C)=O)C4C(C)C3O` (stereo not given), the growth inhibition in test [1] was 91.9% (active); in test [2], 93.3% (active); in test [3] it was 92.8% (active); in test [4] it was 91.8% (active); in test [5] it was 91.7% (active); in test [6], 91.6% (active).
Take `N#C/C(=C\C=C\c1ccccc1)C(N)=O`: the growth inhibition in test [1] was -57.8%; in test [2], -27.6%; in test [3], -27.4%; in test [4], -7.45%; in test [5] it was -51.5%; in test [6] it was -49.8%.
For the molecule `COc1ccc2c3c([nH]c2c1)CCN(CCCC(=O)c1ccc(F)cc1)C3`, the growth inhibition in test [1] is -8.15%; in test [2] it was -4%; in test [3] it was 42.6%; in test [4], 31.1%; in test [5] it was 45.2%; in test [6], 1.8%.
Consider `CCCCN=Cc1ccc(Cl)cc1`, for which the growth inhibition was -2.65% in test [1]; -24.1% in test [2]; -32.1% in test [3]; 6.5% in test [4]; -19.9% in test [5]; -6% in test [6].
In the case of `O=C(CCCCl)c1ccccc1`, the growth inhibition in test [1] was 0.75%; in test [2] it was -4%; in test [3], -18.1%; in test [4], 2.35%; in test [5], -7.1%; in test [6], -2.6%.
As for `CCN(CC)CCOc1c(C)cccc1C`, the growth inhibition is -5.15% in test [1]; 3.45% in test [2]; -13.1% in test [3]; -14.2% in test [4]; 12.1% in test [5]; -2% in test [6].
With `O=[N+]([O-])c1ccc(O)c(N=Cc2ccc(C=Nc3cc([N+](=O)[O-])ccc3O)cc2)c1`, the growth inhibition in test [1] was -24.9%; in test [2] it was -19.8%; in test [3], -13.8%; in test [4], 1.2%; in test [5], -5.1%; in test [6] it was -17.6%.
Consider `O=C(CCCCl)CCCCl`, for which the growth inhibition in test [1] is 12.2%; in test [2], -10.9%; in test [3] it was 21.6%; in test [4] it was 12.6%; in test [5], -3.6%; in test [6], 19.1%.
Consider `O=C(CCBr)OCCC1CCCCC1`, for which the growth inhibition was -1.95% in test [1]; -2.45% in test [2]; -0.8% in test [3]; -16.1% in test [4]; -7.05% in test [5]; 5.6% in test [6].
For `CC(C)=CCOc1cc(NC(=S)c2ccsc2C)ccc1Cl`, the growth inhibition is -40.6% in test [1]; -24.6% in test [2]; -34.1% in test [3]; -22.4% in test [4]; -19.1% in test [5]; -36.3% in test [6].
In the case of `CCOc1ccccc1NC(=O)CC(C(=O)OC)C(=O)C(=O)OC` (stereo not given), the growth inhibition is -10% in test [1]; 5.75% in test [2]; -24.1% in test [3]; 20% in test [4]; -8.9% in test [5]; -9.75% in test [6].
With `O=c1[nH]c2ccccc2c(O)c1/C=N/C(=S)NC1CCCCC1`, the growth inhibition in test [1] is -14.6%; in test [2], -36.3%; in test [3], -7.55%; in test [4] it was 14.9%; in test [5], 3.45%; in test [6] it was 9.25%.
Regarding `CCC1(C(=O)OC)CCC2C3CCC4CCCCC4(C)C3CCC21C` (stereo not given), the growth inhibition was 4.6% in test [1]; -8.9% in test [2]; 9.25% in test [3]; -3.95% in test [4]; 5.4% in test [5]; 11.1% in test [6].
With `c1ccc(CNCCNCc2ccccn2)nc1`, the growth inhibition in test [1] is 25.4%; in test [2] it was 7.45%; in test [3], 16.1%; in test [4] it was -61.1%; in test [5] it was -1.15%; in test [6], 16.8%.
For `O=C1C(N=Nc2ccccc2)Sc2nc3ccccc3n21` (stereo not given), the growth inhibition in test [1] was -16.1%; in test [2] it was -3.2%; in test [3], 2.85%; in test [4], -52%; in test [5] it was 4.5%; in test [6], -9.1%.
Take `Cc1ccc(NC(=O)c2cc(S(=O)(=O)n3cc[nH]c3=O)c(S)cc2Cl)cc1`: the growth inhibition in test [1] is 14.5%; in test [2], -5.85%; in test [3] it was 23.9%; in test [4], 8.65%; in test [5], -4.75%; in test [6], 34%.
Regarding `C1CCCCC2(CCCCCCCCC3(CCC1)OCCO3)OCCO2`, the growth inhibition in test [1] is -2%; in test [2], -21.2%; in test [3] it was -8.5%; in test [4], 25.6%; in test [5] it was 1.1%; in test [6], -5.25%.
